# Screening results: PubChem BioAssay, National Center for Advancing Translational Sciences (NCATS)
# Pf Dd2 growth: Plasmodium falciparum Dd2 growth inhibition | Potency, µM (series often up to 28.9 µM), for the others: at the top dose activity, negative = inhibition, most hits filed as inhibitors | AID 1347417 | 120,000 compounds, 4.3% hits | P. falciparum Dd2 growth, SYBR Green, 72 h; active = well fitted inhibition curve with a large enough effect;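 also: plate controls were DMSO vehicle for no effect and reference drug for full effect; nearly all actives have a fitted effect of over 65% in size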
#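 Readout: SYBR Green fluorescence, 485 nm excitation, 535 nm emission, after ~16 h lysis at 37C. Before that, Dd2-infected red cells (2.5% hematocrit) grew 72 h with compound, 29 uM top final concentration.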
# * hit, by the source's call; i = inactive; [ ] = another dose, or the depositor's remark. This is one part of a sample in which hits are shown more often than they occur. Potency is read from the fitted curve at half-maximal effect.
SMILES,Pf Dd2 growth
COCCc1noc(-c2ccccc2OC2CN(C(=O)c3cnccn3)C2)n1,49.5%
Cc1noc(-c2ccc(OC3CN(C(=O)c4ccoc4)C3)cc2)n1,i[5.79 µM]
O[C@@H]1C[C@@H](c2nc(-c3ccc(F)cc3)no2)N(Cc2ccncc2)C1,-12.9%[44.1 µM]
Cc1ccc(CN(Cc2ccco2)C(=O)COc2ccc(Cl)cc2Cl)cc1,-23.1%
COc1ccc(CN2CCN(CC(N)=O)CC2CCO)c(F)c1 (configuration not stated),-3.4%
O=C(c1nc(-c2cc(Cl)cc(Cl)c2)c2ccccn12)N1CCN(c2ncccn2)CC1,i
Cn1ccc2c(C(=O)NCc3cccnc3)nc(-c3cccnc3)cc21,25.7%[44.1 µM]
CC1=C(C(=O)NC2CC(=O)N(Cc3cccc4ccccc34)C2)OCCO1 (configuration not stated),-20.3%
COCC(=O)NC1CCC12CCN(C(=O)c1cc3ccccc3[nH]1)CC2 (configuration not stated),-22.1%
O=c1[nH]ccn1C1CCN(Cc2ccccc2)CC1,16.4%[44.1 µM]
Fc1ccc(C2Cn3nnc(-c4nc(-c5cccnc5)no4)c3CO2)cc1 (configuration not stated),i
CN(c1ccccc1)c1cc(=O)c2ccnc(N3CCN(c4ccccn4)CC3)c2o1,12.6µM*
Cc1ccccc1CCC1CCCN(C(=O)CCN2CCCC2=O)C1 (configuration not stated),0.6%
C[S+](=O)([O-])N1CC2(Cc3ccccc31)CN(C(=O)c1ccc(Cl)nc1)C2,-23.6%
COc1ccc(OCCn2c(NC(=O)c3ccc(OC)cc3)nc3ccccc32)cc1,56.7%
O=C1CC(c2ccccc2)N(C(=O)CNC(=O)c2n[nH]c3ccccc23)CCCCCN1 (configuration not stated),i
COc1ccc(NC(=O)C(=O)NCCc2ccccc2)cc1OC,28.2%
CN1CCN(C(=O)Cc2c[nH]c3ncc(-c4cccc(OC(F)(F)F)c4)cc23)CC1,i
COc1ccc(OC)c(NC(=O)Cn2cc(S(=O)(=O)c3ccccc3)c(=O)c3cc(C)ccc32)c1,i
COc1ccc(C(=O)N2CCC3(CC2)OCC(C(=O)NCC(C)C)N3C(=O)c2ccc(C)cc2)cc1 (configuration not stated),i
Cn1cccc1CN1CCC2(CC1)COc1ccccc1[S+](=O)([O-])N2,-4.1%
O=C(Cn1cc(C(=O)c2ccco2)c2ccccc21)Nc1ccc(Br)cc1,-14.9%
COCCN1C(=O)[C@@H]2C[C@@H](CN2Cc2ccccc2)Oc2ccccc21,i
COC(=O)c1ccc2nc(C[C@@H]3C[C@@H](C(C)C)[C@H](CNC(=O)CCCC(=O)O)C=C3C)[nH]c2c1,-28.1%
COc1ccccc1CNC(=O)[C@@H](C)C1CC[C@@]2(C)CC[C@H](NC(=O)C3CCCCC3)[C@@H](C)[C@@H]2[C@H]1O (some centres not stated),-9.8%
SMILES,Pf Dd2 growth
CN(Cc1ccccc1)C(=O)CCc1nc(C2CCCN2C(=O)C2CCC2)no1 (configuration not stated),-6.0%
CCc1ccccc1NC(=O)C1CCN(C(=O)c2ncn3c2COC(c2ccc(F)cc2)C3)CC1 (configuration not stated),i
COc1ccc(C(=O)N2CCC3(CC2)NC(=O)N(c2cccc(F)c2)N3)cc1F,i
O=S(=O)(Nc1ncc(CN2CC[C@H]3CNC[C@H]32)cn1)c1ccccc1,-3.9%
O=C(NCc1cccs1)c1nc(-c2ccsc2)c2ccccn12,i
CCCc1noc(-c2cccn3c(CNC(=O)C4CCCC4)nnc23)n1,-23.2%
CCO[C@H]1CN(C(=O)c2ccc(OC)c(N3CCOCC3)c2)C[C@@H]1O,-13.8%
CCc1cc(NCC(O)CN2CCCCC2)ncn1 (configuration not stated),3.4%
COCCOC1CCN(C(=O)c2cc(F)ccc2F)CC1,31.1%
COc1cccc(CN2CCc3nn(C)c(=O)n3CC2)c1OC,40.1%
Cc1ccc(CN2C(=O)NC3(CCN(C(=O)c4ccncc4)CC3)C2=O)cc1,7.6%
CN1C(=O)c2cccn2CC1CNC(=O)c1ccnn1C (configuration not stated),i
COc1ccc(-c2nn(-c3ccccc3)cc2CN2CCCC(CO)C2)c(F)c1 (configuration not stated),8.91µM*
CCCn1c2ccccc2c2cnn(CC(=O)NCCCN3CCCCC3)c(=O)c21,-19.2%
Cc1ccc(Cl)cc1NC(=O)c1nnn(Cc2ccccc2)c1N,1.12µM*
COc1ccc(C(=O)N2C(C(=O)NC3CC3)COC23CCN(C(=O)c2ccccc2C)CC3)cc1 (configuration not stated),1.4%
O=C(c1ccc(Cl)cc1)N1CCOCC2(CN(Cc3ccccc3)C2)C1,-28.2%[44.1 µM]
c1cc(CN2CCn3c(nnc3C3CCCNC3)C2)cs1 (configuration not stated),9.3%[44.1 µM]
CC(C)Oc1cccc(-c2nnc(CCC(=O)NCC3CCCCC3)c(=O)[nH]2)c1,-6.3%
O=C(c1cc(-c2ccccc2F)n[nH]1)N1CCC2(CCCN(Cc3ccccc3F)C2)C1 (configuration not stated),8.91µM*
Oc1ccccc1CN1CCNc2cc(Nc3ccccc3)ncc2C1,5.01µM*
CN(Cc1ccccc1)Cc1cn([C@H]2CO[C@H]3[C@@H]2OC[C@@H]3NC(=O)NC2CCCCC2)nn1,i
Cc1cc(C(=O)N2CCC3(CC(=O)NC3=O)C2)c(-c2ccccc2)o1 (configuration not stated),7.5%
CCOC(=O)c1c(NC(=O)CSc2cn(CCNC(=O)c3ccc(OC)cc3)c3ccccc23)sc2c1CCC2,12.6µM*
CC(C)(C)OC(=O)N1CCC(c2c(C(=O)NCc3ccccc3)cnn2-c2cccc(F)c2)CC1,10µM*
SMILES,Pf Dd2 growth
COc1ccc(NC(=O)c2nc(S(C)(=O)=O)ncc2N(Cc2ccc(C)cc2)Cc2ccco2)cc1Cl,10µM*
CN(C)C(=O)c1ccc(CC2CC(=O)N(c3ccccc3)C2)nc1 (configuration not stated),6.7%
COc1ccccc1NC(=O)C1=C(C)Nc2c(C(=O)Nc3ccc(C)cc3)cnn2C1c1cccc(OC)c1OC (configuration not stated),13.1%
COc1ccc(C(=O)Nc2ccc(-c3noc([C@@H]4CCCN4Cc4ccc(F)c(F)c4)n3)cn2)cc1,i
CCOC(=O)C1(Cc2cccc(C(F)(F)F)c2)CCN(Cc2cc(C(C)C)n[nH]2)CC1,7.08µM*
Cn1c(CNC(=O)C2CCN(C(=O)N3CC4CC(C3)[C@H]3CCCC(=O)N3C4)CC2)nc2ccccc21 (some centres not stated),i
O=C(Nc1ccc(Br)cc1F)c1cc(S(=O)(=O)NC2CCCCC2)ccc1F,-15.5%
CCOC(=O)c1c(C)oc2nc(C)nc(NCC3CCN(Cc4ccc(Cl)cc4)CC3)c12,12.6µM*
CCC(C)Cc1nccc(C2(c3ccccc3Cl)CCNCC2)n1 (configuration not stated),4.47µM*
COC(=O)C1=C(C)N(Cc2cccc(F)c2)C(=O)CC1c1ccccc1Cl (configuration not stated),i
CC(C)CCN1CCn2c(nn(-c3ccc(Cl)cc3)c2=O)C1,3.3%
